The supplement of paper PMC8183993
“And” between values parts separate entries of the source, which are not always exact repeats. Equal entries are not always repeated. Structures can show the parent of a compound that is named as a salt. ± gives the standard deviation of the averaged measurements. The full ranking holds about 3,100 compounds; the median of “mean cytoplasmic OPP incorporation (global translation) relative to DMSO” is about 100, and the lowest 2% start at about 56. This excerpt belongs to a sample that is enriched for the lowest values.

tested on: U2OS; test: mean cytoplasmic OPP incorporation (global translation) relative to DMSO (% of DMSO); higher = more protein synthesis; conditions: 10 µM; 24 h
Description: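 Primary image-based screen in U2OS cells: compounds at 10 uM for 24 h, then a 1 h o-propargyl-puromycin (OPP) pulse, click labelling, and high-throughput microscopy. Mean cytoplasmic OPP intensity and nuclei count were normalised to DMSO wells within each plate (DMSO = 100) and averaged over triplicate plates.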

Q: `Cc1cc(Cc2cc(C)cc(C(C)(C)C)c2O)c(O)c(C(C)(C)C)c1` was tested. Which “mean cytoplasmic OPP incorporation” value did it give?
A: Its value is 103.

Q: With `CC1(C)OC2=C(C(=O)c3ccccc3C2=O)[C@H](NCc2ccccc2)[C@@H]1O` as the compound, how does the “mean cytoplasmic OPP incorporation” value read?
A: Its value is 38.9.

Q: How did the “mean cytoplasmic OPP incorporation” value turn out when `Cc1cc(C(=O)NNCc2ccccc2)no1` [Isocarboxazid] was run?
A: Its value is 106.

Q: Which “mean cytoplasmic OPP incorporation” value does the source give for `CC1(C)S[C@@H]2[C@H](NC(=O)Cc3ccccc3)C(=O)N2[C@H]1C(=O)O` [Benzathine benzylpenicillin] here?
A: The value was 104.

Q: How did the “mean cytoplasmic OPP incorporation” value turn out when `CC1(C)S[C@@H]2[C@H](NC(=O)Cc3ccccc3)C(=O)N2[C@H]1C(=O)O` [Benzylpenicillin sodium] was run?
A: Its value is 80.8.

Q: `CC(C)Oc1ccc(-c2c[nH]cc2CN(C)CCN)cc1` was tested. Which “mean cytoplasmic OPP incorporation” value did it give?
A: Its value is 100.

Q: For `CC(CCCCC(=O)Nc1ccc(C(F)(F)F)cc1)NCCc1cnc[nH]1` (stereo unspecified) [HTMT dimaleate], which “mean cytoplasmic OPP incorporation” value is on record?
A: The value was 100.

Q: With `CC1(C)Oc2ccc(C#N)cc2[C@H](N2CCCC2=O)[C@H]1O` [Cromakalim] as the compound, how does the “mean cytoplasmic OPP incorporation” value read?
A: Its value is 98.1.

Q: `FC(F)(F)c1cc(COC2CCCNC2c2ccccc2)cc(C(F)(F)F)c1` [L-733,060 hydrochloride] was tested. Which “mean cytoplasmic OPP incorporation” value did it give?
A: The value was 108.

Q: How did the “mean cytoplasmic OPP incorporation” value turn out when `CCC(C)[C@H](NS(=O)(=O)c1cccc2ccccc12)C(=O)N[C@H](C=O)Cc1c[nH]c2ccccc12` (stereo partly specified) was run?
A: Its value is 102.

Q: For `C[n+]1cc2c3c(ccc2c2ccc4cc5c(cc4c21)OCO5)OCO3` [Sanguinarine chloride], which “mean cytoplasmic OPP incorporation” value is on record?
A: The value was 42.4.

Q: `COc1ccc2cc3[n+](cc2c1OC)CCc1cc2c(cc1-3)OCO2` [Berberine HCl] was tested. Which “mean cytoplasmic OPP incorporation” value did it give?
A: The value was 106.

Q: How did the “mean cytoplasmic OPP incorporation” value turn out when `O=c1[nH]c2cc(Cl)ccc2c(O)c1-c1cccc(Oc2ccccc2)c1` was run?
A: Its value is 103.

Q: How did the “mean cytoplasmic OPP incorporation” value turn out when `O=C1NC(=O)c2c1c(-c1ccccc1)cc1[nH]c3ccc(O)cc3c21` was run?
A: The value was 51.8.

Q: With `CS(=O)(=O)CCNCc1nc(-c2ccc3ncnc(Nc4ccc(OCc5cccc(F)c5)c(Cl)c4)c3c2)cs1` as the compound, how does the “mean cytoplasmic OPP incorporation” value read?
A: Its value is 102.

Q: With `N#Cc1cc2c(OCC(O)CN3CCN(C(c4ccccc4)c4ccccc4)CC3)cccc2[nH]1` (stereo unspecified) as the compound, how does the “mean cytoplasmic OPP incorporation” value read?
A: The value was 107.

Q: With `CCN(CCO)CCCC(C)Nc1ccnc2cc(Cl)ccc12` (stereo unspecified) [Hydroxychloroquine sulfate] as the compound, how does the “mean cytoplasmic OPP incorporation” value read?
A: Its value is 102.

Q: Which “mean cytoplasmic OPP incorporation” value does the source give for `CCN(CC)CCCC(C)Nc1ccnc2cc(Cl)ccc12` (stereo unspecified) [Chloroquine diphosphate] here?
A: Its value is 105.

Q: Which “mean cytoplasmic OPP incorporation” value does the source give for `CCN(CCO)CCCC(C)Nc1ccnc2cc(Cl)ccc12` (stereo unspecified) [Hydroxychloroquine] here?
A: Its value is 93.

Q: With `CCN(CC)CCCC(C)Nc1ccnc2cc(Cl)ccc12` (stereo unspecified) [Chloroquine] as the compound, how does the “mean cytoplasmic OPP incorporation” value read?
A: Its value is 107.

Q: For `CCN(CC)CCCC(C)Nc1c2ccc(Cl)cc2nc2ccc(OC)cc12` (stereo unspecified) [Quinacrine dihydrochloride dihydrate], which “mean cytoplasmic OPP incorporation” value is on record?
A: The value was 29.5.

Q: Which “mean cytoplasmic OPP incorporation” value does the source give for `O=C(CCCCCCC(=O)NO)NO` [Suberoyl bis-hydroxamic acid] here?
A: Its value is 88.4.

Q: For `C[C@H](CCC(=O)NCC(=O)O)[C@H]1CC[C@H]2[C@@H]3CC[C@@H]4C[C@H](O)CC[C@]4(C)[C@H]3C[C@H](O)[C@]12C` [Glycodeoxycholic acid], which “mean cytoplasmic OPP incorporation” value is on record?
A: Its value is 102.

Q: Which “mean cytoplasmic OPP incorporation” value does the source give for `COc1ccc(-c2ccc3ncc4c(c3c2)n(-c2ccc(N3CCNCC3)c(C(F)(F)F)c2)c(=O)n4C)cn1` here?
A: Its value is 33.4 ± 16.

Q: For `CCC(=O)N1CCN(c2ccc(-n3c(=O)ccc4cnc5ccc(-c6cnc7ccccc7c6)cc5c43)cc2C(F)(F)F)CC1` [Torin 1], which “mean cytoplasmic OPP incorporation” value is on record?
A: The value was 73.

Q: `Nc1ccc(-c2ccc3ncc4ccc(=O)n(-c5cccc(C(F)(F)F)c5)c4c3c2)cn1` [Torin 2] was tested. Which “mean cytoplasmic OPP incorporation” value did it give?
A: Its value is 67.6 ± 3.6.

Q: With `CCN(CC)CCNC(=O)c1c(C)[nH]c(/C=C2\C(=O)Nc3ccc(Cl)cc32)c1C` as the compound, how does the “mean cytoplasmic OPP incorporation” value read?
A: Its value is 124.

Q: How did the “mean cytoplasmic OPP incorporation” value turn out when `Cc1nnc(-c2ccc3occ(-c4ccc([S+](C)[O-])cc4)c3c2)o1` (stereo unspecified) was run?
A: Its value is 105.

Q: `CCCCC[C@H](O)/C=C/C=C\CCCCCCCC(=O)O` [13(S)-Hydroxy-9Z,11E-octadecadienoic acid] was tested. Which “mean cytoplasmic OPP incorporation” value did it give?
A: The value was 99.3.

Q: `CC(/C=C/C(=O)NO)=C\[C@@H](C)C(=O)c1ccc(N(C)C)cc1` [Trichostatin A] was tested. Which “mean cytoplasmic OPP incorporation” value did it give?
A: The value was 66.2 ± 33.

Q: For `CN1CCCN(C(=O)c2cccc(-c3ccc(/C=C4/C(=O)Nc5ccc(Cl)cc54)o3)c2)CC1`, which “mean cytoplasmic OPP incorporation” value is on record?
A: Its value is 55.4.

Q: Which “mean cytoplasmic OPP incorporation” value does the source give for `CN1CCN(C(=O)c2nc3ccc(Cl)cc3[nH]2)CC1` here?
A: The value was 81.1.

Q: With `Cc1[nH]c(/C=C2\C(=O)Nc3ccc(S(=O)(=O)N(C)c4cccc(Cl)c4)cc32)c(C)c1C(=O)N1CCN(C)CC1` as the compound, how does the “mean cytoplasmic OPP incorporation” value read?
A: The value was 88.9.

Q: For `NCCCCCc1c[nH]cn1` [Impentamine dihydrobromide], which “mean cytoplasmic OPP incorporation” value is on record?
A: The value was 99.3.

Q: With `Cc1cc(C)c(S(=O)(=O)Nc2ccccc2C(F)(F)F)c(C)c1` as the compound, how does the “mean cytoplasmic OPP incorporation” value read?
A: The value was 97.3.

Q: With `O=C(Nc1ccccc1-c1cn2c(CN3CCNCC3)csc2n1)c1cnc2ccccc2n1` as the compound, how does the “mean cytoplasmic OPP incorporation” value read?
A: The value was 48.8.

Q: How did the “mean cytoplasmic OPP incorporation” value turn out when `Cc1cc(C(=O)O)sc1C(N)C(=O)O` (stereo unspecified) was run?
A: Its value is 104.

Q: For `COC(=O)[C@@H](N)CSC/C=C(\C)CC/C=C(\C)CCC=C(C)C` [S-Farnesyl-L-cysteine methyl ester], which “mean cytoplasmic OPP incorporation” value is on record?
A: The value was 95.9.

Q: How did the “mean cytoplasmic OPP incorporation” value turn out when `CSc1ccc(/C=C2/C(C)=C(CC(=O)O)c3cc(F)ccc32)cc1` [Sulindac Sulfide] was run?
A: Its value is 104.

Q: How did the “mean cytoplasmic OPP incorporation” value turn out when `Nc1nc(Nc2ccc(S(N)(=O)=O)cc2)nn1C(=O)c1c(F)cccc1F` was run?
A: The value was 50.1.

Q: How did the “mean cytoplasmic OPP incorporation” value turn out when `NS(=O)(=O)c1ccc(NC(=O)Nc2ccc(F)cc2)cc1` was run?
A: Its value is 98.7.

Q: How did the “mean cytoplasmic OPP incorporation” value turn out when `COc1ccc(CCN2CCN(CCCc3ccccc3)CC2)cc1OC` was run?
A: The value was 111.

Q: Which “mean cytoplasmic OPP incorporation” value does the source give for `CCN(C(=O)CO)[C@H]1CN(/C(=N\C#N)Nc2cccc(OC(F)F)c2)N=C1c1ccc(Cl)c(Cl)c1` here?
A: Its value is 107.

Q: How did the “mean cytoplasmic OPP incorporation” value turn out when `CCCCCCCCOC(=O)/C=C/c1ccc(O)c(O)c1` [n-Octyl caffeate] was run?
A: Its value is 88.9.

Q: For `NC(N)=NCCC[C@H](NC(=O)[C@@H]1CCCN1C(=O)[C@H](N)Cc1ccccc1)C(=O)CCl`, which “mean cytoplasmic OPP incorporation” value is on record?
A: Its value is 99.7.

Q: How did the “mean cytoplasmic OPP incorporation” value turn out when `O=C(O)Cc1ccc(OCCNC[C@H](O)c2ccccc2)cc1` [ZD 2079 hydrochloride] was run?
A: Its value is 103.

Q: For `Cc1cc(I)ccc1Nc1c(C(=O)NOCC2CC2)cc(F)c(F)c1F`, which “mean cytoplasmic OPP incorporation” value is on record?
A: Its value is 97.5.

Q: For `CCCC[C@@H](C=O)NC(=O)[C@H](CC(C)C)NC(=O)OCc1ccccc1` [Calpeptin], which “mean cytoplasmic OPP incorporation” value is on record?
A: The value was 106 ± 7.2.

Q: For `CC(C)C[C@@H](C=O)NC(=O)[C@H](CC(C)C)NC(=O)[C@H](CC(C)C)NC(=O)OCc1ccccc1`, which “mean cytoplasmic OPP incorporation” value is on record?
A: Its value is 91.4 and 56.1.

Q: Which “mean cytoplasmic OPP incorporation” value does the source give for `CC(NC(=O)C(Cc1ccccc1)NC(=O)OCc1ccccc1)C(=O)CF` (stereo unspecified) here?
A: Its value is 101.

Q: `C[C@H](CC[C@@H]1OC1(C)C)[C@H]1CC[C@H]2[C@@H]3CC=C4C[C@@H](O)CC[C@]4(C)[C@H]3CC[C@]12C` [24(S),25-Epoxycholesterol] was tested. Which “mean cytoplasmic OPP incorporation” value did it give?
A: The value was 112.
